Among the data in PubChem BioAssay AID612 (The Scripps Research Institute Molecular Screening Center, 2007) are inhibition values, retold here.

In all, about 62,000 compounds went through this assay and about 420 (0.68%) were called active.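 The calls were made as follows: active = inhibition above the mean of all tested compounds plus 3 SD (cut at about 43% in these data); inactive = the rest.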 Shown is part of a subset that was picked to be rich in actives.

By inhibition is commonly meant the drop in the measured response relative to a control, in per cent.

The experiment deals with 5-hydroxytryptamine receptor 1A (Homo sapiens) (UniProt P08908). Briefly: human 5-HT1a receptor antagonists, primary screen, cell-based, CHO, Ga15 NFAT-bla reporter (AID 612).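 Also: receptor stimulated by 5-CT agonist at 100 nM near EC80; beta-lactamase reporter measured by ratiometric fluorescence of a cleavable substrate.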 As to conditions: CHO 5-HT1a Ga15 NFAT-bla reporter, antagonist mode; at 10 µM; hits give high values.
Chain of 5-hydroxytryptamine receptor 1A (Homo sapiens) (P08908 whole entry, looked up): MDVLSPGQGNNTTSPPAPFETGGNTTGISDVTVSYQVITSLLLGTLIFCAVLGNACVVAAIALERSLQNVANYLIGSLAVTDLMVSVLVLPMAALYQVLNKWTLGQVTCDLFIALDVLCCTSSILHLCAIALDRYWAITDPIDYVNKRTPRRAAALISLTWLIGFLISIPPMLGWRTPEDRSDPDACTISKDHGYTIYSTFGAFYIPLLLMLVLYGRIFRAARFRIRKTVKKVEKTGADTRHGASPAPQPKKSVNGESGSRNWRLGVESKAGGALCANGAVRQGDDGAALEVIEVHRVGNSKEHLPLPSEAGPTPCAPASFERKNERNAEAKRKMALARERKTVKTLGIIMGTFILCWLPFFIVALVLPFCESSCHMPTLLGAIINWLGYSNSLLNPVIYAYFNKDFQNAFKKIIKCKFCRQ
As for `COc1cccc(NC(=O)Nc2nnc(N3CCCCC3C)s2)c1` (centres undefined), the inhibition is 35.8% (inactive). Turning to `CCOc1cc(CN2CCN(C(=O)CC(C)C)CC2)ccc1OC`, the inhibition is -2.9% (inactive). As for `COc1ccc(N2CCN(C3CC(=O)N(c4ccc5c(c4)OCCO5)C3=O)CC2)cc1` (centres undefined), the figure is -12.3% (inactive); as for `CN(CCCNC(=O)CN1C(=O)CC(C)(C)S(=O)(=O)c2ccccc21)C1CCCCC1`, -7.9% (inactive). For `CC(=O)c1ccc(Oc2cc(C)nc(-n3nc(C)cc3C)n2)cc1`, the inhibition is 45.2% (active). In the case of `COc1ccc(CNC(=O)C2CCN(S(=O)(=O)N3CCOCC3)CC2)cc1`, the inhibition was 5.7% (inactive).

As to `Cc1cnc(NC(=O)CSc2nnc(-c3ccc(Cl)cc3Cl)n2N)s1`, the inhibition is -1.4% (inactive). For `Cc1ccc(Oc2ccc(N)cc2)cc1`, the inhibition was 11.4% (inactive).

For `CCCCNC(=O)c1ccccc1NC(=O)c1ccccc1N(C)S(C)(=O)=O`, the inhibition was -13.1% (inactive). Take `CCCOc1ccccc1C1CC(=O)Nc2cc3c(cc21)OCO3` (centres undefined): the inhibition was 54.2% (active). As for `COc1ncnc2sc3c(c12)CCCC3`, the figure is 10.5% (inactive); as for `C/C(=N\O)C1(C)N(O)C(C)(C)C(c2ccc(Br)cc2)=[N+]1[O-]` (centres undefined), -14.2% (inactive); as for `COc1ccc(CCN(C)C(=O)C2CCCN(Cc3ccc(OC)c(OC)c3)C2)cc1OC` (centres undefined), 14.7% (inactive). As for `CCOc1ccc2[nH]c(=O)c(C(c3nnnn3CCOC)N3CCOCC3)cc2c1` (centres undefined), the figure is -1.9% (inactive); as for `O=C(COc1ccc(S(=O)(=O)NCCc2ccccc2)cc1)N1CCCC1`, -0.2% (inactive); as for `CN1CCN(S(=O)(=O)c2ccc(NC(=O)C3CCCO3)cc2)CC1` (centres undefined), -0.1% (inactive).

Regarding `c1csc(CN2CCN(Cc3cccs3)C2c2cccs2)c1`, the inhibition is 78.7% (active).

Turning to `COc1ccc(CCN(C)CCN2C(=O)c3ccccc3C2=O)cc1OC`, the inhibition was -14.2% (inactive). As for `COc1ccccc1C(=O)Oc1ccc(N2C(=O)CCC2=O)cc1`, the inhibition is -3.5% (inactive). The value for `c1csc(-c2nc(-c3ccncc3)no2)c1` was -12.8% (inactive); that for `CC(=NC1CCN(Cc2ccccc2)CC1)c1c(O)[nH]c(=O)[nH]c1=O` was -6.7% (inactive); that for `Nc1nonc1-c1nc2ccccc2n1Cc1ccc(F)cc1` was 48% (active). As for `CCn1c(=O)cc(OCC(=O)NCCCN2CCN(c3cccc(Cl)c3)CC2)c2ccccc21`, the figure is 50.4% (active). The value for `O=C(Nc1nsc(-c2ccccc2)n1)c1ccncc1` was -6.7% (inactive); that for `CCC(C)NC(=O)N[C@@H](CCSC)C(=O)O` (some centres undefined) was -11.6% (inactive).

Take `CC1CCCC(C)N1CCCNC(=O)c1cc2c(=O)n(C)c3ccccc3c2n1C` (centres undefined): the inhibition was 1.7% (inactive). `CC(=O)c1sc2nc(SCC(=O)N3CCCCC3)[nH]c(=O)c2c1C`: the inhibition is -6.6% (inactive). The value for `CCOC(=O)N1CCN(C(=O)C2CCCN(c3ncnc4c3sc3cccc(F)c34)C2)CC1` (centres undefined) was 7.8% (inactive); that for `Cc1ccc(C2(c3ccc(C)cc3)NC(=O)N(Cc3c(C)noc3C)C2=O)cc1` was 1.9% (inactive); that for `COc1ccc(NC(C)=O)cc1NC(=O)CN1CCN(c2ccccn2)CC1` was -0.2% (inactive). The value for `CCOc1cc(C(=O)N2CCc3cc(OC)c(OC)cc3C2)ccc1OC(F)F` was 60.5% (active). With `CCN(Cc1ccccc1)C(=O)CSc1nc(C)cc2c1C(=O)OC2`, the inhibition was -9% (inactive). As for `CCCCn1c(SCC(=O)N2CCC(C(=O)OCC)CC2)nc2cc(S(N)(=O)=O)ccc21`, the figure is 5.5% (inactive). The value for `COCCOC(=O)C1=C(C)N=c2s/c(=C\c3cccs3)c(=O)n2C1c1cccs1` (centres undefined) was 6.2% (inactive). On to `CC1=C(C(=O)OC2CCCCC2)C(c2cccnc2)n2ncnc2N1` (centres undefined), for which the inhibition is -5% (inactive). On to `c1ccc(-c2cn3cccnc3n2)cc1`, for which the inhibition was -0.3% (inactive).

Turning to `COc1ccc(-c2nnco2)cc1OC`, the inhibition is 2% (inactive).

With `COc1ccc(CCN2C(=O)c3[nH]nc(-c4ccccc4O)c3C2c2ccc(C)cc2)cc1OC` (centres undefined), the inhibition is 54.6% (active). The value for `O=C(NC1=NCCS1)c1ccc(Cl)s1` was 10.2% (inactive).

For the molecule `c1ccc(-n2ncc3c2ncn2c(C4CCCCC4)nnc32)cc1`, the inhibition was -3.1% (inactive).

As to `O=S(=O)(NCc1ccccc1Cl)c1cnc[nH]1`, the inhibition is -4.7% (inactive). Consider `Cc1ccc(N2C(=O)c3ccccc3C2(O)c2ncc[nH]2)cc1` (centres undefined), for which the inhibition was 3.5% (inactive).

As for `Cn1c(C(=O)NCCc2ccsc2)cc2c(=O)n(C)c3ccccc3c21`, the inhibition is -3.6% (inactive). With `CCn1c2c(c3ccc(OC)cc31)CCCC2=O`, the inhibition was -8.1% (inactive). As for `O=C(CC(NS(=O)(=O)c1ccc(Cl)cc1)c1ccco1)NC1CCCC1` (centres undefined), the inhibition was 7.3% (inactive). As for `Cc1cc(C(=O)Nc2c(C)n(C)n(-c3ccccc3)c2=O)cs1`, the figure is 5.4% (inactive); as for `CCCC(=O)Nc1c(O)c2ccccc2[nH]c1=O`, 0.3% (inactive). On to `Cc1noc(C)c1S(=O)(=O)N1CCCC(C(=O)Nc2nccs2)C1` (centres undefined), for which the inhibition is -3.8% (inactive). For `COc1ccccc1-c1nc(C(F)(F)F)c(OC)o1`, the inhibition was 3.7% (inactive). The value for `CCOc1ccc(N(CC(=O)NCc2ccc(OC)cc2)S(=O)(=O)c2c(C)noc2C)cc1` was 3.7% (inactive); that for `COC(=O)c1ccc(/C=N\n2c(C)nnc2C)cc1` was 0.3% (inactive); that for `CCSC1(SCC)N=C(N)C2(C#N)C(c3ccccc3)NC(C)=CC12C#N` (centres undefined) was 1.4% (inactive).

Regarding `CN(C)CCCn1c(N)c(C#N)c2nc(C#N)c(C#N)nc21`, the inhibition was -28.3% (inactive). As for `Cc1ccc(-c2noc(CN3CCN(Cc4ccccc4)CC3)n2)cc1`, the figure is -3.3% (inactive); as for `O=C(Nc1ccc(-c2nnc(-c3ccccc3)o2)cc1)c1ccc(Br)o1`, -16.4% (inactive). As to `Cc1ccc(-n2nc3c(c2NC(=O)c2ccc4c(c2)OCO4)CSC3)c(C)c1`, the inhibition is 9% (inactive).

With `CCOC(=O)CSc1nc2c(c(=O)n(C)c(=O)n2C)n1Cc1ccccc1F`, the inhibition was -3.1% (inactive). The value for `CSc1cccc(NC(=O)CSc2ccccc2)c1` was -10.6% (inactive); that for `Cc1ccc(N2C(=O)CC(NCc3ccc4c(c3)OCO4)C2=O)cc1Cl` (centres undefined) was -4.3% (inactive). As for `CCn1c(CSc2nncn2-c2ccc(OC)cc2)nc2cc(S(=O)(=O)N(C)C)ccc21`, the figure is 0.4% (inactive). With `CC(C)NS(=O)(=O)c1ccc(CCC(=O)N2CCOCC2)cc1`, the inhibition was -10.5% (inactive). As for `COc1ccc(S(=O)(=O)N2CCOCC2)cc1C(=O)Nc1nc2ccccc2s1`, the figure is -17.7% (inactive); as for `Cc1ccc2nc(NC(=O)C3CCN(S(=O)(=O)c4ccc5c(c4)oc(=O)n5C)CC3)sc2c1`, 1.8% (inactive); as for `O=C(C1=C(O)C(=O)N(c2ncccn2)C1c1cccs1)c1ccco1` (centres undefined), 11.8% (inactive). As for `Cc1ccc(S(=O)(=O)N2CCOCC2)cc1C(=O)NCc1ccc(F)cc1`, the figure is 3.3% (inactive); as for `Cc1cc(NC(=O)CCC(=O)N(c2cccc(F)c2)C(C(=O)NC2CCCC2)c2ccncc2)no1` (centres undefined), -3.5% (inactive). With `CC1(C)C(=O)C2(CCCCC2)C(=O)OC1c1cccs1` (centres undefined), the inhibition was -2.8% (inactive). On to `CCn1nnc(NC(=O)c2cc(Cl)c(OC)c(Cl)c2)n1`, for which the inhibition was -4.7% (inactive). `Cc1ccc(C(c2nnnn2C(C)(C)C)N2CCc3ccccc3C2)cc1` (centres undefined): the inhibition is -4.5% (inactive). For `S=C1SCN(CCN2CCOCC2)CN1Cc1ccccc1`, the inhibition was -2.1% (inactive). Turning to `CCOc1ccccc1C1NC(=O)NC(C)=C1C(=O)OCc1ccco1` (centres undefined), the inhibition was -4.6% (inactive).

In the case of `CCN1CCN(Cc2c(O)ccc3c(=O)c(-c4ccc(OC)c(OC)c4)c(C(F)(F)F)oc23)CC1`, the inhibition is 4.3% (inactive).

For `COc1cc2c(cc1OC)C(c1ccc(C)o1)CC(=O)N2` (centres undefined), the inhibition is 30.2% (inactive). As for `COc1ccc2c(c1)CCc1c(C(=O)N3CCc4ccccc4C3)noc1-2`, the figure is -3.2% (inactive); as for `CCCC(=O)NC(C)C(c1cccs1)N1CCN(c2ccccc2)CC1` (centres undefined), 16.9% (inactive); as for `COc1ccc(C2OC(=O)CC2C(=O)NC(C)C)cc1` (centres undefined), -3.4% (inactive). The value for `CC(C)c1ccc(-c2nn[nH]n2)cc1` was -0.6% (inactive); that for `COc1ccc(OC)c(S(=O)(=O)N(C)CC(=O)N2CCN(c3ccccc3)CC2)c1` was -11.1% (inactive); that for `CCOC(=O)c1ccc(N2C(=O)CC(N3CC(C)OC(C)C3)C2=O)cc1` (centres undefined) was 14% (inactive). The value for `COc1ccc(C(=O)N2CCC(C(=O)Nc3cccc(C)c3)CC2)cc1OC` was -2.1% (inactive). In the case of `N#CC1=C(N)C(C#N)(C#N)[C@H](c2ccsc2)[C@H]2COCC=C12`, the inhibition was -8.8% (inactive).

As for `COCCn1nnnc1C(c1cc2ccc(OC)cc2[nH]c1=O)N1CCc2ccccc2C1` (centres undefined), the inhibition was 1.8% (inactive). On to `CN1CCN(CC(=O)C23CC4CC(CC(C4)C2)C3)CC1`, for which the inhibition was 4.4% (inactive).

In the case of `CC(=O)c1c(N)n(C)c(=O)n(C)c1=O`, the inhibition is 1.2% (inactive). The value for `CC(C)Cc1cc(C(=O)Nc2cc(Br)ccc2O)no1` was 17.4% (inactive).

As for `O=C(CN1CCOCC1)Nc1c(-c2ccccc2)c2cc(Br)ccc2[nH]c1=O`, the inhibition was -10.8% (inactive).

As to `O=S(=O)(c1ccc(Sc2nnc3ccccn23)nc1)N1CCOCC1`, the inhibition is -7.8% (inactive). Consider `O=C(/C(=N\O)n1cncn1)c1ccc(Br)cc1Br`, for which the inhibition was -1.8% (inactive). For `COc1ccc2[nH]c3c(=O)n(Cc4ccco4)cnc3c2c1`, the inhibition is 6% (inactive).

`c1csc(-c2cn3c(n2)SCC3)c1`: the inhibition was 5.5% (inactive). The value for `COc1ccc(-c2cc(C(F)(F)F)nc(S(C)(=O)=O)n2)cc1OC` was 78.1% (active).

For `O=C(c1cc(-c2cccc(O)c2)on1)N1CCc2ccccc2C1`, the inhibition is -4.3% (inactive). The value for `O=C(CCn1c(=O)[nH]c2ccccc2c1=O)NCCCN1CCN(c2cccc(Cl)c2)CC1` was 37.1% (inactive); that for `O=C(CSCc1cccs1)N1CCCC1` was -5.9% (inactive); that for `COc1ccc(N2C(=O)C3CCCN3C2c2cccs2)cc1` (centres undefined) was 19.9% (inactive). `COc1nc(NCc2ccc(Cl)cc2)nc(OC)n1`: the inhibition is -1.3% (inactive).

On to `CCCC(=O)Nc1ccc(Cl)c(NC(=O)c2ccc(Br)o2)c1`, for which the inhibition is -5.8% (inactive). As for `COC(=O)c1ccc(CSc2nncn2C)cc1`, the figure is -0.1% (inactive); as for `O=C(CN1CCOc2ccccc21)N1CCC(Cc2ccccc2)CC1`, 4.5% (inactive).
